According to the supplement of paper PMC4100887:
± gives the standard deviation of the averaged measurements.

Key:
[1] = system: IMR-90; test: relative cell viability (ATPlite) vs untreated control (fraction); higher = less toxic; details: 1 µM; 72 h
[2] = system: K562; test: as above; details: 1 µM; 72 h
[3] = system: K562; test: relative cell viability (ATPlite) vs untreated control, with imatinib (fraction); higher = less toxic; details: 1 µM; 72 h; imatinib 0.125 µM

SMILES | relative cell viability [1] | relative cell viability [2] | relative cell viability [3]
O=C1NC(=O)c2c1c1c3ccccc3n3c1c1c2c2ccccc2n1[C@H]1CC[C@@H]3O1 | 1.04 ± 0.092 | 0.872 ± 0.058 | 0.797 ± 0.069
O=[N+]([O-])/C=C/c1ccc2c(c1)OCO2 [Syk Inhibitor III] | 0.932 ± 0.087 | 0.819 ± 0.063 | 0.753 ± 0.033
COc1ccc2c(c1)/C(=C/c1cnc[nH]1)C(=O)N2 | 1.31 ± 0.26 | 0.907 ± 0.17 | 0.881 ± 0.08
NC(=NN=Cc1ccc(-c2cccc([N+](=O)[O-])c2)o1)N[N+](=O)[O-] [ERK Inhibitor III] | 1.01 ± 0.12 | 0.937 ± 0.079 | 0.775 ± 0.053
O=S(=O)(c1c(O)c(Cl)cc(Cl)c1Cl)c1c(O)c(Cl)cc(Cl)c1Cl [p38 MAP Kinase Inhibitor IV] | 0.988 ± 0.073 | 0.813 ± 0.076 | 0.762 ± 0.026
COC(=O)[C@]1(O)C[C@@H]2O[C@@]1(C)n1c3ccccc3c3c4c(c5c6ccccc6n2c5c31)C(=O)NC4 [K-252a, Nocardiopsis sp.] | 0.668 ± 0.06 | 0.305 ± 0.26 | 0.363 ± 0.26
CC(C)(C)c1cc(C=C(C#N)C#N)cc(Br)c1O | 0.962 ± 0.047 | 1 ± 0.12 | 0.847 ± 0.017
